Common to all, as to conditions: mRNA level, 48 h; actives raise or lower the signal
Read-out in assay [1]: Alkaline Phosphatase, Placental (ALPP) gene, ALPP (gene 250)
The experiment in a line: LTEA_HepaRG_ALPP: Life Technologies and Expression Analysis (LTEA) Assay for Alkaline Phosphatase, Placental (ALPP) gene using HepaRG (AID 2283468). In a few lines:
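Using human liver HepaRG cells, chemicals are tested in duplicate over 48 h at half-log concentrations topping at 100 uM; phenobarbital 1 mM serves as induction control. ALPP mRNA change by qRT-PCR, bidirectional fit against vehicle.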

Read-out in assay [2]: Bcl-2 (BAD) gene, BAD (gene 572)
Description: LTEA_HepaRG_BAD: Life Technologies and Expression Analysis (LTEA) Assay for Bcl-2 (BAD) gene using HepaRG (AID 2283469). Put shortly: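 BAD transcript change, measured by qRT-PCR against three housekeeping genes and fitted in both directions relative to 0.5% DMSO, after 48 h chemical treatment of human HepaRG liver cells at concentrations up to 100 uM.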

Read-out in assay [3]: Bcl-2 (BAX) gene, BAX (gene 581)
The experiment in a line: LTEA_HepaRG_BAX: Life Technologies and Expression Analysis (LTEA) Assay for Bcl-2 (BAX) gene using HepaRG (AID 2283470). In a few lines:
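Differentiated HepaRG cells exposed 48 h in serum-free induction medium, eight half-log concentrations from 100 uM, in duplicate, 0.5% DMSO vehicle. BAX mRNA by TaqMan qRT-PCR, normalised to ACTB, GAPDH and POLR2A.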

Read-out in assay [4]: adenosine kinase (ADK) gene, ADK (gene 132)
Description: LTEA_HepaRG_ADK: Life Technologies and Expression Analysis (LTEA) Assay for adenosine kinase (ADK) gene using HepaRG (AID 2283471). In a few lines:
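Read-out is ADK transcript level measured by qRT-PCR and normalised to three housekeeping genes. Cells are human HepaRG, dosed for 48 h at up to 100 uM in 0.5% DMSO. Gain or loss of signal is fitted against DMSO controls.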

Read-out in assay [5]: Alpha-fetoprotein (AFP) gene, AFP (gene 174)
The experiment in a line: LTEA_HepaRG_AFP: Life Technologies and Expression Analysis (LTEA) Assay for Alpha-fetoprotein (AFP) gene using HepaRG (AID 2283472). Put shortly:
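Differentiated human HepaRG cells exposed 48 h in serum-free induction medium, 8-point half-log series from 100 uM in 0.5% DMSO, duplicate. AFP mRNA by qRT-PCR, normalized to ACTB, GAPDH, POLR2A; bidirectional fit vs DMSO.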

Read-out in another assay: BCL2L11 (gene 10018)
Description: LTEA_HepaRG_BCL2L11: Life Technologies and Expression Analysis (LTEA) Assay for Bcl-2 (BCL2L11) gene using HepaRG (AID 2283473). In a few lines: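 Human hepatic HepaRG cultures are treated 48 h with test chemicals (maximum 100 uM, 0.5% DMSO vehicle). Expression of BCL2L11 is measured by qRT-PCR against ACTB, GAPDH and POLR2A, with activity in either direction scored relative to vehicle.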

Read-out in assay [6]: Apolipoprotein A-V (APOA5) gene, APOA5 (gene 116519)
The experiment in a line: LTEA_HepaRG_APOA5: Life Technologies and Expression Analysis (LTEA) Assay for Apolipoprotein A-V (APOA5) gene using HepaRG (AID 2283474). In a few lines: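 Concentration-response of APOA5 expression in HepaRG: eight half-log doses to 100 uM, 48 h, qRT-PCR normalized to ACTB/GAPDH/POLR2A, bidirectional fitting with 0.5% DMSO as baseline.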

Read-out in assay [7]: Apoptosis regulator Bcl-2 (Homo sapiens) (UniProt P10415)
The experiment in a line: LTEA_HepaRG_BCL2: Life Technologies and Expression Analysis (LTEA) Assay for Bcl-2 gene using HepaRG (AID 2283475). In a few lines:
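Differentiated human HepaRG cells in serum-free induction medium exposed 48 h, in duplicate, to 8-point half-log series from 100 uM in 0.5% DMSO. BCL2 mRNA by qRT-PCR (TaqMan/Fluidigm), normalized to ACTB, GAPDH, POLR2A; bidirectional fit against DMSO.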

Read-out in assay [8]: Bcl-2 (BID) gene, BID (gene 637)
Description: LTEA_HepaRG_BID: Life Technologies and Expression Analysis (LTEA) Assay for Bcl-2 (BID) gene using HepaRG (AID 2283476). Put shortly: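 Gene expression by qRT-PCR in HepaRG cells after 48 h exposure, duplicate wells, eight half-log concentrations topping at 100 uM in 0.5% DMSO. Normalized to ACTB, GAPDH, POLR2A; bidirectional fitting relative to DMSO.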

Read-out in the next assay: Caspase-3 (Homo sapiens) (UniProt P42574)
Description: LTEA_HepaRG_CASP3: Life Technologies and Expression Analysis (LTEA) Assay for cysteine-aspartic acid protease (CASP3) using HepaRG (AID 2283477). Put shortly:
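Transcript-level assay: CASP3 mRNA in human HepaRG after 48 h treatment, eight half-log concentrations from 100 uM in 0.5% DMSO, quantified by qRT-PCR.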

Read-out in assay [9]: Cytochrome P450 (CYP24A1), CYP24A1 (gene 1591)
Description: LTEA_HepaRG_CYP24A1: Life Technologies and Expression Analysis (LTEA) Assay for Cytochrome P450 (CYP24A1) using HepaRG (AID 2283478). In a few lines:
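Gene expression of CYP24A1 by TaqMan qRT-PCR in HepaRG after 48 h treatment, highest concentration 100 uM; activity fitted in both directions relative to DMSO vehicle.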

Read-out in assay [10]: Cytochrome P450 (CYP1A2), CYP1A2 (gene 1544)
Description: LTEA_HepaRG_CYP1A2: Life Technologies and Expression Analysis (LTEA) Assay for Cytochrome P450 (CYP1A2) using HepaRG (AID 2283479). In a few lines:
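In duplicate wells, HepaRG cultures maintained in 0.5% DMSO were treated 48 h across an 8-point, half-log series topping at 100 uM; phenobarbital (1 mM) served as induction control. Expression was read by qRT-PCR.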

Read-out in assay [11]: cysteine-aspartic acid protease (CASP8), CASP8 (gene 841)
Description: LTEA_HepaRG_CASP8: Life Technologies and Expression Analysis (LTEA) Assay for cysteine-aspartic acid protease (CASP8) using HepaRG (AID 2283480). Put shortly:
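HepaRG, 48 h exposure, duplicate wells; 8 conc, half-log from 100 uM, 0.5% DMSO. Serum-free induction medium. CASP8 mRNA by TaqMan qRT-PCR, norm. ACTB/GAPDH/POLR2A; gain/loss fitted vs DMSO.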

Read-out in assay [12]: Cytochrome P450 (CYP2B6), CYP2B6 (gene 1555)
Description: LTEA_HepaRG_CYP2B6: Life Technologies and Expression Analysis (LTEA) Assay for Cytochrome P450 (CYP2B6) using HepaRG (AID 2283481). In a few lines: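 Human HepaRG, 48 h dosing, 0.5% DMSO vehicle, top dose 100 uM. CYP2B6 transcript by qRT-PCR, housekeeping-normalized, bidirectional curve fit.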

Read-out in assay [13]: Cytochrome P450 2C19 (Homo sapiens) (UniProt P33261)
The experiment in a line: LTEA_HepaRG_CYP2C19: Life Technologies and Expression Analysis (LTEA) Assay for CYP2C19 using HepaRG (AID 2283482). Put shortly:
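Endpoint: CYP2C19 mRNA change, bidirectional fit vs 0.5% DMSO. Cells: HepaRG, 48 h exposure, eight-point series topping at 100 uM. Quantitation: qRT-PCR normalized to ACTB, GAPDH, POLR2A.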

Read-out in another assay: CYP2C8 (gene 1558)
The experiment in a line: LTEA_HepaRG_CYP2C8: Life Technologies and Expression Analysis (LTEA) Assay for CYP2C8 using HepaRG (AID 2283483). Put shortly:
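CYP2C8 mRNA induction or loss, by qRT-PCR normalized to ACTB/GAPDH/POLR2A, is read in HepaRG cells after 48 h treatment. Concentrations run from 100 uM down in half-log dilutions, with 0.5% DMSO as vehicle and baseline.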

Read-out in a further assay: CYP2C9 (gene 1559)
The experiment in a line: LTEA_HepaRG_CYP2C9: Life Technologies and Expression Analysis (LTEA) Assay for CYP2C9 using HepaRG (AID 2283484). In a few lines: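 Cells plated 48 h, switched to serum-free induction medium, then treated in duplicate for 48 h at eight concentrations (max 100 uM, 0.5% DMSO). RNA then analysed by qRT-PCR for CYP2C9; curves fitted in both directions relative to DMSO.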

Read-out in another assay: CYP2E1 (gene 1571)
Description: LTEA_HepaRG_CYP2E1: Life Technologies and Expression Analysis (LTEA) Assay for CYP2E1 using HepaRG (AID 2283485). Put shortly: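 HepaRG cells, plated 48 h, then exposed 48 h in serum-free induction medium to eight half-log concentrations from 100 uM in 0.5% DMSO, duplicate. CYP2E1 mRNA by qRT-PCR, normalized to ACTB/GAPDH/POLR2A; bidirectional fit versus DMSO.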

Read-out in the next assay: CYP4A11 (gene 1579)
Description: LTEA_HepaRG_CYP4A11: Life Technologies and Expression Analysis (LTEA) Assay for CYP4A11 using HepaRG (AID 2283486). In a few lines:
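Human hepatic HepaRG cultures receive duplicate 48 h exposures across a concentration-response series topping at 100 uM. Expression changes in CYP4A11 are measured by qRT-PCR relative to DMSO controls.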

Read-out in assay [14]: Cytochrome P450 3A4 (Homo sapiens) (UniProt P08684)
The experiment in a line: LTEA_HepaRG_CYP3A4: Life Technologies and Expression Analysis (LTEA) Assay for CYP3A4 using HepaRG (AID 2283487). Put shortly:
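HepaRG, 48 h exposure, 8-pt CRC from 100 uM (half-log), 0.5% DMSO, duplicates; serum-free induction medium. Readout: CYP3A4 mRNA, qRT-PCR, ACTB/GAPDH/POLR2A normalization. Bidirectional fit vs DMSO.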

Activity calls are given as the source filed them. Rule for the calls: active = hit-call score of the fitted dose curve at least 0.9, where 1 is the maximum; inactive = score below 0.9.

In general, AC50 refers to the midpoint of the concentration-response curve, whichever way the signal moves.

Caspase-3 (Homo sapiens), sequence (P42574 whole entry, looked up): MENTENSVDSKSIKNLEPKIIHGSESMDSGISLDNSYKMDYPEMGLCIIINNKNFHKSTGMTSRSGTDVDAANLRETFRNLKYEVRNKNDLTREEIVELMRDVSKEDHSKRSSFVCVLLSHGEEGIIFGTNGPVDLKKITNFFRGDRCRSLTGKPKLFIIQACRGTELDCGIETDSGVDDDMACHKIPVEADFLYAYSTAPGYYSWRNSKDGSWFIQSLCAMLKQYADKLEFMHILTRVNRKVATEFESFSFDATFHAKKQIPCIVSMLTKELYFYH
Cytochrome P450 3A4 (Homo sapiens), sequence (P08684 whole entry, looked up): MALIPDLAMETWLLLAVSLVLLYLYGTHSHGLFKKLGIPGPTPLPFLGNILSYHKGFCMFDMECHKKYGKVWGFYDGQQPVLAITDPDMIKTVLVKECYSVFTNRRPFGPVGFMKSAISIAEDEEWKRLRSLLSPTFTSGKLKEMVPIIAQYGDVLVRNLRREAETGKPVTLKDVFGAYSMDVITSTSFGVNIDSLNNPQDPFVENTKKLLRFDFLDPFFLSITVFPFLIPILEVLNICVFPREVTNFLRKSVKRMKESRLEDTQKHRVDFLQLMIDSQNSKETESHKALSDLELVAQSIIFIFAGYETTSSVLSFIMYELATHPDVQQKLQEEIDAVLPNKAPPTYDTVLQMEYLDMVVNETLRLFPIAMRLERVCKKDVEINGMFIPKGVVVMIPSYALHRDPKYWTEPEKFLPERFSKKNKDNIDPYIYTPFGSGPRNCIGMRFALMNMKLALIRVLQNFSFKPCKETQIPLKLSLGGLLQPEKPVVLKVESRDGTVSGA
Apoptosis regulator Bcl-2 (Homo sapiens), sequence (P10415 whole entry, looked up): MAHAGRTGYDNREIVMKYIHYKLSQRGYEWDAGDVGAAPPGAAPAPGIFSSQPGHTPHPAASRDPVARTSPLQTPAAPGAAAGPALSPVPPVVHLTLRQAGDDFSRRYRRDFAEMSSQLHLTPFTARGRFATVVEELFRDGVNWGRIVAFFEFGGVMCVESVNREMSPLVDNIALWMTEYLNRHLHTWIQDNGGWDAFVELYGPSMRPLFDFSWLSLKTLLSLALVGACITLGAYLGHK
Cytochrome P450 2C19 (Homo sapiens), sequence (P33261 whole entry, looked up): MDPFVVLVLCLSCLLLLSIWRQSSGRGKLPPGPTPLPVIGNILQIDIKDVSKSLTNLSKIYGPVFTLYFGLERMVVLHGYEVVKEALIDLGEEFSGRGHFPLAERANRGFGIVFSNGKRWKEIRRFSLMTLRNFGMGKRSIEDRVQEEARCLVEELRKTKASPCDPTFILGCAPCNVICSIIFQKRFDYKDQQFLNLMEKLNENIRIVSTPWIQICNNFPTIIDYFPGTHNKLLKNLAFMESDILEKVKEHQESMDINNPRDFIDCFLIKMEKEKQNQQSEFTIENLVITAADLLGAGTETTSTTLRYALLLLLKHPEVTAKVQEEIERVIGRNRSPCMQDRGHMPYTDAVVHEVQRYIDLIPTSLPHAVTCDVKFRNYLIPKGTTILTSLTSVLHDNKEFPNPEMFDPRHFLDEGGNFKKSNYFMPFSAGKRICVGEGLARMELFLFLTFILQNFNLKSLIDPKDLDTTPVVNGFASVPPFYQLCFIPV

For the compound `CC(C)(O)C(=O)Nc1ccc([N+](=O)[O-])c(C(F)(F)F)c1`, the AC50 was 0.0354 µM (active) in [1]; 0.0265 µM (active) in [2]; 0.0415 µM (active) in the assay with BCL2L11 (gene 10018); 0.0349 µM (active) in [6]; 0.0296 µM (active) in assay [8]; 0.0406 µM (active) in assay [10]. Besides, the AC50 was 0.0142 µM (active) in assay [11], 44.3 µM (active) in assay [12], 37.1 µM (active) in the assay with CYP2E1 (gene 1571) and 42 µM (active) with CYP4A11 (gene 1579). The compound was called inactive (in assay [3]; in assay [4]; in assay [5]; in assay [7]; with Caspase-3 (Homo sapiens); in assay [9]). The compound was called inactive (in [13]; with CYP2C8 (gene 1558); with CYP2C9 (gene 1559); in assay [14]).

As to `Cc1cc(-c2ccc(N)c(C)c2)ccc1N`, the outcome (in assay [1]; in assay [2]; in [3]; in assay [4]; with BCL2L11 (gene 10018); in [6]) was inactive. The outcome (in [7]; in assay [8]; in the assay with Caspase-3 (Homo sapiens); in [9]; in assay [11]; in [13]) was inactive. Moreover, the outcome (with CYP2C8 (gene 1558); with CYP2C9 (gene 1559); with CYP4A11 (gene 1579); in [14]) was inactive. Besides, the AC50 in assay [5] is 34 µM (active); in assay [10], 37 µM (active); in assay [12], 9.15 µM (active); with CYP2E1 (gene 1571), 16.3 µM (active).

Take `CCC(C)c1cc([N+](=O)[O-])cc([N+](=O)[O-])c1O` (stereo not given): the AC50 was 1.58 µM (active) in assay [1]; 7.23 µM (active) in assay [3]; 2.24 µM (active) in [4]; 2.35 µM (active) in assay [5]; 1.39 µM (active) with BCL2L11 (gene 10018); 1.58 µM (active) in assay [6]. The AC50 in assay [7] was 12.3 µM (active); in assay [8], 2.42 µM (active); in assay [10], 2.66 µM (active); in [11], 4 µM (active); in assay [12] it was 1.32 µM (active); in assay [13], 2.12 µM (active). Besides, the half-maximal activity concentration (AC50) with CYP2C8 (gene 1558) is 2.6 µM (active); with CYP2C9 (gene 1559) it was 1.71 µM (active); with CYP2E1 (gene 1571) it was 1.22 µM (active); with CYP4A11 (gene 1579), 2.78 µM (active); in [14], 2.37 µM (active). For the same compound, the compound was called inactive (in assay [2]; with Caspase-3 (Homo sapiens); in [9]).

Values taken from PubChem BioAssay (EPA / NIEHS).
